{"source": "the supplement of paper PMC8728848", "experiment_in_all_cases": "glycan array binding signal (z-score within array); higher = stronger binding", "details_in_all_cases": "glycan notation: IUPAC condensed, linker removed", "key": {"[1]": {"target": "Fuc(a1-2)Gal(b1-3)GlcNAc(b1-3)Gal(b1-4)Glc", "procedure,_shortened": "(§1)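 Columns mapping to the same glycan were averaged after glycan names were converted to IUPAC-condensed notation. The data come from 3228 arrays in the Consortium for Functional Glycomics database, limited to those with an available protein sequence. Binding is reported as a within-array Z-score averaged across arrays of one protein sequence and across linkers.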"}, "[2]": {"target": "Fuc(a1-2)Gal(b1-4)GlcNAc(b1-3)Gal(b1-4)GlcNAc(b1-3)Gal(b1-4)GlcNAc", "procedure,_shortened": "as §1"}, "[3]": {"target": "Fuc(a1-2)Gal(b1-4)GlcNAc6S", "procedure,_shortened": "as §1"}, "[4]": {"target": "Fuc(a1-2)Gal(b1-4)[Fuc(a1-3)]GlcNAc", "procedure,_shortened": "as §1"}, "[5]": {"target": "Fuc(a1-2)Gal(b1-4)[Fuc(a1-3)]GlcNAc(b1-3)Gal(b1-4)[Fuc(a1-3)]GlcNAc(b1-3)Gal(b1-4)[Fuc(a1-3)]GlcNAc", "procedure,_shortened": "as §1"}, "[6]": {"target": "Fuc(a1-2)Gal6S(b1-4)Glc6S", "procedure,_shortened": "as §1"}, "[7]": {"target": "Fuc(a1-2)[GalNAc(a1-3)]Gal(b1-4)Glc", "procedure,_shortened": "as §1"}, "[8]": {"target": "Fuc(a1-3)[Gal(b1-4)]GlcNAc6S", "procedure,_shortened": "as §1"}, "[9]": {"target": "Fuc(a1-3)[Gal3S(b1-4)]GlcNAc6S", "procedure,_shortened": "as §1"}, "Gal(a1-6)Glc": {"target": "Gal(a1-6)Glc", "procedure,_shortened": "as §1"}, "[10]": {"target": "Gal(b1-4)GlcNAc(b1-3)Gal(b1-4)GlcNAc(b1-3)Gal(b1-4)GlcNAc", "procedure,_shortened": "as §1"}, "Gal3S(b1-3)GalNAc": {"target": "Gal3S(b1-3)GalNAc", "procedure,_shortened": "as §1"}, "Gal3S6S(b1-4)GlcNAc6S": {"target": "Gal3S6S(b1-4)GlcNAc6S", "procedure,_shortened": "as §1"}, "Gal4S6S(b1-4)GlcNAc": {"target": "Gal4S6S(b1-4)GlcNAc", "procedure,_shortened": "as §1"}, "GalNAc(a1-3)GalNAc": {"target": "GalNAc(a1-3)GalNAc", "procedure,_shortened": "as §1"}, "GlcA(b1-3)GlcNAc": {"target": "GlcA(b1-3)GlcNAc", "procedure,_shortened": "as §1"}, "Kdn(a2-3)Gal(b1-3)GlcNAc": {"target": "Kdn(a2-3)Gal(b1-3)GlcNAc", "procedure,_shortened": "as §1"}, "[11]": {"target": "Man(a1-2)Man(a1-2)Man(a1-3)Man", "procedure,_shortened": "as §1"}, "[12]": {"target": "Neu5Ac(a2-3)Gal(b1-3)[Fuc(a1-4)]GlcNAc", "procedure,_shortened": "as §1"}, "Neu5Ac(a2-3)Gal(b1-4)Glc": {"target": "Neu5Ac(a2-3)Gal(b1-4)Glc", "procedure,_shortened": "as §1"}, "[13]": {"target": "Neu5Ac(a2-3)Gal(b1-4)GlcNAc(b1-2)Man(a1-3)[Neu5Ac(a2-6)Gal(b1-4)GlcNAc(b1-2)Man(a1-6)]Man(b1-4)GlcNAc(b1-4)GlcNAc", "procedure,_shortened": "as §1"}, "[14]": {"target": "Neu5Ac(a2-3)Gal(b1-4)GlcNAc(b1-3)Gal(b1-3)GlcNAc", "procedure,_shortened": "as §1"}, "[15]": {"target": "Neu5Ac(a2-3)Gal(b1-4)[Fuc(a1-3)]GlcNAc(b1-3)Gal(b1-4)[Fuc(a1-3)]GlcNAc(b1-3)Gal(b1-4)[Fuc(a1-3)]GlcNAc", "procedure,_shortened": "as §1"}, "[16]": {"target": "Neu5Ac(a2-6)Gal(b1-4)GlcNAc6S", "procedure,_shortened": "as §1"}, "Neu5Ac(b2-6)GalNAc": {"target": "Neu5Ac(b2-6)GalNAc", "procedure,_shortened": "as §1"}, "[17]": {"target": "Neu5Gc(a2-3)Gal(b1-3)[Fuc(a1-4)]GlcNAc", "procedure,_shortened": "as §1"}, "Neu5Gc(a2-3)Gal(b1-4)Glc": {"target": "Neu5Gc(a2-3)Gal(b1-4)Glc", "procedure,_shortened": "as §1"}}, "note": "This is one part of a sample in which the strongest signals are shown more often than they occur.", "data": [{"binder": "CLC (Homo sapiens), Q9UBD9 (protein) MDLRAGDSWGMLACLCTVLWHLPAVPALNRTGDPGPGPSIQKTYDLTRYLEHQLRSLAGTYLNYLGPPFNEPDFNPPRLGAETLPRATVDLEVWRSLNDKLRLTQNYEAYSHLLCYLRGLNRQAATAELRRSLAHFCTSLQGLLGSIAGVMAALGYPLPQPLPGTEPTWTPGPAHSDFLQKMDDFWLLKELQTWLWRSAKDFNRLKKKMQPPAAAVTLHLGAHGF", "values": [{"measurement": "glycan array binding signal (z-score)", "setting": "[1]", "result": -0.218}, {"measurement": "glycan array binding signal (z-score)", "setting": "[2]", "result": -0.886}, {"measurement": "glycan array binding signal (z-score)", "setting": "[3]", "result": -0.106}, {"measurement": "glycan array binding signal (z-score)", "setting": "[4]", "result": -0.557}, {"measurement": "glycan array binding signal (z-score)", "setting": "[5]", "result": 0.011}, {"measurement": "glycan array binding signal (z-score)", "setting": "[6]", "result": 2.23}, {"measurement": "glycan array binding signal (z-score)", "setting": "[7]", "result": 1.52}, {"measurement": "glycan array binding signal (z-score)", "setting": "[8]", "result": -0.923}, {"measurement": "glycan array binding signal (z-score)", "setting": "[9]", "result": 2.72}, {"measurement": "glycan array binding signal (z-score)", "setting": "Gal(a1-6)Glc", "result": -0.312}, {"measurement": "glycan array binding signal (z-score)", "setting": "[10]", "result": -0.565}, {"measurement": "glycan array binding signal (z-score)", "setting": "Gal3S(b1-3)GalNAc", "result": -0.144}, {"measurement": "glycan array binding signal (z-score)", "setting": "Gal3S6S(b1-4)GlcNAc6S", "result": 11.1}, {"measurement": "glycan array binding signal (z-score)", "setting": "Gal4S6S(b1-4)GlcNAc", "result": 2.49}, {"measurement": "glycan array binding signal (z-score)", "setting": "GalNAc(a1-3)GalNAc", "result": 0.257}, {"measurement": "glycan array binding signal (z-score)", "setting": "GlcA(b1-3)GlcNAc", "result": 0.215}, {"measurement": "glycan array binding signal (z-score)", "setting": "Kdn(a2-3)Gal(b1-3)GlcNAc", "result": -0.192}, {"measurement": "glycan array binding signal (z-score)", "setting": "[11]", "result": 0.263}, {"measurement": "glycan array binding signal (z-score)", "setting": "[12]", "result": -0.63}, {"measurement": "glycan array binding signal (z-score)", "setting": "Neu5Ac(a2-3)Gal(b1-4)Glc", "result": 0.101}, {"measurement": "glycan array binding signal (z-score)", "setting": "[13]", "result": 0.098}, {"measurement": "glycan array binding signal (z-score)", "setting": "[14]", "result": 0.852}, {"measurement": "glycan array binding signal (z-score)", "setting": "[15]", "result": -0.485}, {"measurement": "glycan array binding signal (z-score)", "setting": "[16]", "result": -0.346}, {"measurement": "glycan array binding signal (z-score)", "setting": "Neu5Ac(b2-6)GalNAc", "result": -0.297}, {"measurement": "glycan array binding signal (z-score)", "setting": "[17]", "result": -0.279}, {"measurement": "glycan array binding signal (z-score)", "setting": "Neu5Gc(a2-3)Gal(b1-4)Glc", "result": 2.45}]}]}
